This is a sample that favours compounds with a hit; in the whole collection about 7.5% have one here.
NPC1 promoter act: NPC1 promoter activation; Huh7 NPC1 promoter luciferase reporter, 24 h; Potency, µM (top dose mostly 9.22 µM), hits mostly activators; 320,000 tested, 2.4% active; AID 485313; further: nearly all actives have a fitted effect of over 60% in size
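Readout is luciferase luminescence, reflecting NPC1 promoter activation in stably transfected Huh7 cells after 24 h compound exposure at 37 °C in reduced-serum medium with 10% FBS.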
SMN2 splice enh: enhancers of SMN2 splice variant expression | HEK293 SMN2-luciferase splicing reporter, luminescence, 30-36 h | Potency, µM (doses to about 46.1 µM), usual class: activators | 210,000 tested, 2.8% active | AID 1458; further: nearly all actives have a fitted effect of over 55% in size
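qHTS luciferase splicing reporter: luminescence rises when SMN2 exon 7 is included in transfected HEK293 cells. Compound exposure lasted 30-36 h at 37C, with 4.5 mM final sodium butyrate as control, followed by a ONE-Glo read.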
Rab9 prom act: activators of Rab9 promoter; Huh7 Rab9 promoter-luciferase reporter, luminescence, 24 h; Potency, µM (titrated, usually from 9.22 µM), usual class: activators; 320,000 tested, 2.8% active; AID 485297; further: nearly all actives have a fitted effect of over 60% in size
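Huh7 reporter line, Rab9 promoter upstream of luciferase. Compound exposure 24 h at 37 °C in reduced-serum medium with 10% FBS. Read-out: luminescence.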
Luc counter: Kinase-Glo luciferase inhibition (counter-screen); Q27757; Kinase-Glo luciferase, ATP luminescence, 8 min; Potency, µM (titrated, usually from 38.3 µM), hits mostly inhibitors; 200,000 tested, 0.28% active; AID 1379; further: nearly all actives have a fitted effect of over 60% in size
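Luminescence was the read-out, taken after 8-minute incubation at ambient temperature. Luciferase turned over luciferin with 10 uM ATP in imidazole pH 7.2 buffer containing KCl, MgCl2, Tween 20 and BSA.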
ELG1 genotoxic: genotoxicity induction in ELG1-luciferase HEK293T cells; HEK293T ELG1-luciferase reporter, luminescence, 16 h; 330,000 tested, 1.3% active; Potency, µM (top dose mostly 46 µM), most hits filed as activators; further: nearly all actives have a fitted effect of over 60% in size
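Reporter readout depends on ELG1 protein level, which increases with genetic stress. After 16 hr compound exposure at 37 °C, luciferase activity was quantified using ONE-Glo.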
FLuc modulator: firefly luciferase modulation, counter-screen for miR-21 project; Potency, µM (doses to about 57.5 µM), actives largely listed as inhibitors; purified FLuc, Km substrates, luminescence inhibition; 360,000 tested, 6.9% active; further: nearly all actives have a fitted effect of over 55% in size
Target sequence (P08659 whole entry, looked up): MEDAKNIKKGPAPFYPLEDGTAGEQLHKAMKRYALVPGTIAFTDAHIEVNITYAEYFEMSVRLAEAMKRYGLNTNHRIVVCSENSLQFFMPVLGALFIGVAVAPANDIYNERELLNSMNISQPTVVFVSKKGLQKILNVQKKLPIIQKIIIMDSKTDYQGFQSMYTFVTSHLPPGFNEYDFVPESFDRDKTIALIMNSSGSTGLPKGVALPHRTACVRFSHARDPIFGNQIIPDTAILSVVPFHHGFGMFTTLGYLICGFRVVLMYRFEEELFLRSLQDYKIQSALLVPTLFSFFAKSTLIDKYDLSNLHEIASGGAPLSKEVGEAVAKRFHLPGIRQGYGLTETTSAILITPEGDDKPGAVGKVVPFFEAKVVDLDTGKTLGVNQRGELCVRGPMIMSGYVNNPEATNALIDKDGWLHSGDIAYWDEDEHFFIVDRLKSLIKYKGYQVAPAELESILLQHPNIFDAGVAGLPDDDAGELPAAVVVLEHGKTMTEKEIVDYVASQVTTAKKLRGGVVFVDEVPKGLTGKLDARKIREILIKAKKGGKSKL
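Biochemical qHTS of compounds, final roughly 60 µM downward over six points, against 10 nM purified firefly luciferase using Km concentrations of substrates (10 uM D-luciferin, 10 uM ATP) in Tris acetate pH 7.5 buffer; luminescence output.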
Numbers stand for hits; i = inactive; ? = inconclusive; nt = no result shown; ! = a repeat was not active; [ ] = another dose, or the depositor's remark. The call rests on the fitted dose curve; in most records, active means well fitted curve in the direction sought with a large enough effect; inconclusive means small, poorly fitted or top-dose-only effect, or another doubt; inactive means no such curve, though single readings can be large; an effect the other way counts as inactive or inconclusive.

SMILES	NPC1 promoter act	SMN2 splice enh	Rab9 prom act	Luc counter	ELG1 genotoxic	FLuc modulator
O=C(O)[C@@H](O)[C@@H](O)[C@@H](O)[C@@H](O)C(=O)O (tested in a mixture with another compound)	nt	i	nt	i	nt	nt
C/C=C/C1=Cc2ccccc2C(CC(=O)OC)N1C(=O)OC (stereo unspecified)	nt	i[9.22 µM]	nt	i[7.66 µM]	nt	nt
O=C(N/N=C/C(Cl)=C\c1ccccc1)c1ccco1	2.5µM	nt	2.5µM	nt	?	4.8µM
CCOC(=O)C1CCCN(C(=O)CC(C)c2ccccc2)C1 (stereo unspecified)	2.82µM	?	2µM	i	?	?
OCCCCNCc1ccc(OCc2ccc(Cl)cc2Cl)cc1	i	i	i	i	i	i
CC(C)n1c(-c2ccc(N(C)C)cc2)nc2ccccc21	i	i	?	i	i	7.6µM
Cc1ccc(C(=O)NC(=S)Nc2cccc(-c3nc4ccccc4s3)c2)cc1	i	i	i	i	?	12µM
COc1ccc(Cc2nc3ccc(C(=O)NC(C)c4cnn(C)c4)cc3o2)cc1 (stereo unspecified)	i	nt	i	nt	i	i
Cc1csc(SCc2nnc(-c3ccccc3Br)o2)n1	1.41µM	nt	1.78µM	nt	?	1.69µM
CN1CC(=O)N(CC(=O)Nc2cccc(C#N)c2)c2ccccc2C1=O	nt	nt	nt	nt	nt	i
CC1CN(C(=O)c2cn3ccccc3n2)CC(C)O1 (stereo unspecified)	i	i	i	i	i	12µM
O=C(OCc1cc(=O)n2c(n1)sc1ccccc12)c1ccc(O)cc1	i	20µM	i	i	?	?
O=C(N=Nc1c(O)n(Cc2ccccc2)c2ccccc12)c1cc2ccccc2cc1O	?	10µM	?	i	?	1.1µM
CCOc1ccccc1NC(=O)COC(=O)C12CC3CC(CC(O)(C3)C1)C2	i	nt	i	nt	i	11µM
Cc1ccc2oc(-c3cc(NC(=O)c4ncn[nH]4)ccc3O)nc2c1	i	nt	i	nt	i	2.7µM
COC(=O)C(Cc1c[nH]c2ccccc12)NC(=O)c1cc(-c2ccc(OC)c(OC)c2)oc1C (stereo unspecified)	i	i	i	i	i	i
Cc1cccc(CNc2ncncc2-c2cccc(NS(C)(=O)=O)c2)c1	nt	i	nt	i	nt	nt
CC(C)Cc1csc(NC(=O)c2ccc(Br)cc2)c1C(=O)O	i	nt	i	nt	i	26.9µM
CCn1c(NCc2ccccc2Cl)nc2ccccc21	i	?	i	i	i	19µM
CCCc1nn(C)c(C(=O)Nc2ccc(CC)cc2)c1Cl	i	i	i	i	i	?
O=C(N/N=C/c1ccccc1C(=O)O)c1cc(-c2ccc3c4c(cccc24)CC3)n[nH]1	i	i	i	i	i	15µM
O=C(CNC(=O)c1ccc(Cl)c([N+](=O)[O-])c1)OCN1C(=O)c2ccccc2C1=O	i	nt	i	nt	i	i
COc1ccc(C)cc1N1CC(C(=O)Nc2ccccc2C(=O)NC2CC2)CC1=O (stereo unspecified)	i	nt	i	nt	i	nt
CN1CCN(C(=O)CSc2nc3ccc(NC(=O)c4ccccc4F)cc3s2)CC1	i	nt	i	nt	i	19µM
CC(C)c1ccc(OCC(=O)N2CCCCCC2)c(Br)c1	?	i	2.8µM	i	?	21µM
SMILES	NPC1 promoter act	SMN2 splice enh	Rab9 prom act	Luc counter	ELG1 genotoxic	FLuc modulator
O=C(Nc1ccccc1Cl)c1cc(=O)c2ccccc2o1	3.55µM	nt	?	nt	?	15.1µM
C/C(=N\NC(=O)c1ccco1)c1cc(Cl)sc1Cl	i	nt	?	nt	?	?
CC1=NN(C(N)=S)C(=O)C1N=Nc1ccc(Br)cc1 (stereo unspecified)	2.2µM	nt	3.5µM	nt	9.2µM	6µM
O=C1CC(c2ccccc2)Cc2[nH]c(=O)c(-c3nc(-c4ccc(Cl)c(Cl)c4)cs3)cc21 (stereo unspecified)	nt	i	nt	nt	nt	i
O=C(CCCCCNC(=O)N1CCn2c1nc1ccccc12)NCc1ccccc1Cl	i	nt	i	nt	i	15µM
COc1cc(N)c(Cl)cc1C(=O)OCC(=O)NCC1CCCCC1	nt	nt	nt	nt	i	nt
CCOc1ccccc1CNC(=O)Cn1nc(N2CCN(c3ccccc3)CC2)ccc1=O	nt	nt	nt	nt	nt	i
COc1ccc(-c2cn3nc(N4CCC(C(=O)Nc5cccc(OC)c5)CC4)sc3n2)cc1	nt	nt	nt	nt	nt	i
COC(=O)c1ccccc1NC(=O)c1cc(C)nc2c1c(C)nn2-c1ccc(C)cc1	nt	nt	nt	nt	nt	i
O=C(c1ccccc1)N1CCN(CC(O)COc2cccc3ccccc23)CC1 (stereo unspecified)	i	nt	i	nt	i	i
Cc1ccc(NC(=O)Nc2cccc([N+](=O)[O-])c2)cc1F	?	nt	i	nt	i	11µM
c1ccc2nc(-c3ccc(-n4ccnc4)cc3)ccc2c1	1µM	nt	0.63µM	nt	2.6µM	3.4µM
O=C(Nc1ccccc1Br)c1ccc2nccnc2c1	3.2µM	nt	2µM	nt	i	6.7µM

Screening data: PubChem, National Center for Advancing Translational Sciences (NCATS)
